This is an account of results in ChEMBL document CHEMBL3988442, “University of Dundee, Small-Polar-MMV Screening Library” (2021).

Among all 48,000 compounds or so, about 13,000 (27%) showed an effect of 50% or more. The list shows a part of the results.

The subject of the assay is Wolbachia pipientis. The assay is described as follows: Anti-Wolbachia Cell-Based Screen. The assay is classed as functional. Set-up: scale not given: in the data most compounds retested in dose-response had high values. To be noted: 5 µM.
Take `Cc1ccc(CN2C[C@H](OCCN(C)C)[C@H]3OCCC[C@H]32)o1.O=C(O)C(F)(F)F.O=C(O)C(F)(F)F`: the “Percent Effect” value worked out at 11.84%. The value for `CNC(=O)[C@H]1C[C@@H]2CN(Cc3ccc(C)cc3)C[C@H]1O2.O=C(O)C(F)(F)F` was 103.7%; that for `O=C(Cc1ccccn1)N1CCC2(CC1)CN(c1ncccn1)CCO2.O=C(O)C(F)(F)F.O=C(O)C(F)(F)F` was 8.931%.

On to `COc1ccc(S(=O)(=O)NC(=O)c2c(C)noc2C(C)C)cc1C`, for which the “Percent Effect” value was -2.008%.

On to `CN(C)S(=O)(=O)N1CCN(Cc2ccnc(N3CCCC3)n2)CC1`, for which the “Percent Effect” value is 116.4%. In the case of `Cc1nc(C)n(C2CCCN(C(=O)COCc3ccccc3)C2)n1` (stereo unspecified) it was -1.544%; in that of `CCOCCC(=O)NC1(c2cccc(Br)c2)CC1`, 2.519%; in that of `CC(NC(=O)N1CCC(OCc2ccccc2)CC1)c1nncn1C` (stereo unspecified), -3.035%. In the case of `COC1COC2(CCN(Cc3ccco3)CC2)C1` (stereo unspecified) it was -9.93%; in that of `CCSc1ccc(C(=O)N2CCC3(CCC(=O)N(C)C3)CC2)s1`, 103.4%; in that of `CC(C)c1nc(C2CCCN2Cc2ccccc2C#N)no1` (stereo unspecified), 6.567%. In the case of `COc1cccc(OCC(=O)NS(=O)(=O)c2ccc(Br)s2)c1` it was 93.04%; in that of `CCn1cc(S(=O)(=O)N2CCC(C3CCCCN(C)C3=O)CC2)c(C)n1` (stereo unspecified), 91.1%; in that of `CN1CCC(Cc2noc(-c3cn(Cc4ccc(F)cc4)nn3)n2)CC1`, -9.878%.

For the compound `Cc1ccc(-c2nc(CC(=O)NCC(C)N3CCOCC3)cs2)o1` (stereo unspecified), the “Percent Effect” value is on record as -1.179%. For the compound `CS(=O)(=O)N1CCC2(CC1)COC(COc1cccnc1)C2.O=C(O)C(F)(F)F` (stereo unspecified), the “Percent Effect” value is -9.864%. In the case of `CO[C@H]1C[C@@H](O)C12CCN(CCOc1ccc(Cl)cc1)CC2` it was 86.28%; in that of `O=C(CN1CCOC(Cn2cncn2)C1)NC(C1CC1)C1CC1` (stereo unspecified), -5.3%; in that of `CCN(CCN1CCOCC1)C(=O)c1cccnc1`, -15.37%. The value for `O=C(c1ccc2ncsc2c1)N1CCC(C(=O)O)(n2cccn2)CC1` was -48.02%; that for `O=C(Nc1ccc(CCN2CCC(O)CC2)cc1)Nc1cccnc1` was -10.88%; that for `CN(C)CC1(O)CCCN(C(=O)c2ccccc2-n2cncn2)C1` (stereo unspecified) was -6.613%. The value for `CC[C@@]1(O)CCN(C(=O)c2ccc(-c3ccco3)cc2)C[C@H]1O` was -5.125%. In the case of `CCOc1cc(C)nc(N2CCN(C(=O)c3cc(Cl)c[nH]3)CC2)n1`, the “Percent Effect” value was 4.417%. The value for `CN(C)C(=O)C1CN(Cc2c[nH]cn2)CCN(C2CCOCC2)C1` (stereo unspecified) was -9.527%; that for `CCOCC(O)CN1CCN(C(=O)CC(C)C)CC1` (stereo unspecified) was -1.349%. In the case of `Cc1cc(C)n(C2CCCN(C(=O)Cc3csc(C)n3)C2)n1` (stereo unspecified) it was 1.332%; in that of `Cc1nc(NC(=O)CCN2C(=O)c3ccccc3NC2C(C)C)sc1C` (stereo unspecified), 126.1%; in that of `CCn1nc(C)c2nc(C(C)C)nc(NCCOC)c21`, -9.329%. In the case of `CCS(=O)(=O)N1CCN(C(=O)C(C)C)CC2(CC(=O)N(C)C2)C1` (stereo unspecified) it was -2.529%. For the compound `CC(=O)N1CCCC1c1cc(N2CCN(CC(C)(C)C)CC2)cc(C)n1` (stereo unspecified), the “Percent Effect” value is listed as 123.3%. In the case of `Cc1cc(C(=O)NC(C)CC(=O)c2cccs2)n(C)n1` (stereo unspecified) it was 104.4%; in that of `CNC(=O)NCCc1csc2ccccc12`, -2.127%. Take `CCS(=O)(=O)N1CC[C@H]2O[C@H](c3nnc(C)o3)CC[C@H]21`: the “Percent Effect” value stood at -2.674%. In the case of `Cc1cc(C2CCCN(CC(=O)Nc3nc4c(s3)CCC4)C2)n[nH]1` (stereo unspecified) it was 7.579%. `CCC(CC)c1nnc(NC(=O)N2CCC(C(N)=O)CC2)s1`: the “Percent Effect” value is reported as -0.6648%. As to `CC(C(=O)N1CCn2cncc2C1)N1C[C@@H](C)O[C@@H](C)C1` (stereo partly specified), the “Percent Effect” value was 4.778%. In the case of `CC(NC(=O)C1=NN(C)C(=O)CC1)c1ccc(Cl)cc1Cl` (stereo unspecified) it was -11.2%. The value for `COc1ncc(NC(=O)Nc2cc(C)ccc2OC)cn1` was 7.981%; that for `CCOCC1CC2(CCN(Cc3ccccn3)CC2)CO1` (stereo unspecified) was -6.984%; that for `CCC(=O)NCC(=O)NC(Cc1ccccc1)c1sccc1C` (stereo unspecified) was 6.747%. `NC(=O)CC1CCCCN1C(=O)c1cccc(C(F)(F)F)c1` (stereo unspecified): the “Percent Effect” value came out at 118.1%.

As to `Cc1ccc(N2C(=O)N[C@@H]3CCN(C(=O)C4CCCC4)[C@@H]3C2=O)cc1`, the “Percent Effect” value is given as -4.286%. Consider `Cc1nc(CN2CCCC(N(C)c3cnc4ccccc4n3)C2)no1` (stereo unspecified), for which the “Percent Effect” value was -0.8744%. Regarding `CS(=O)(=O)NC1CCCN(C(=O)NCc2ccccc2Cl)C1` (stereo unspecified), the “Percent Effect” value is recorded as 118.4%. The value for `CNC(=O)[C@@H](c1ccccc1)N1CCC[C@H]1C(=O)NCc1cccnc1.Cl.Cl` was -3.423%; that for `Cc1cccnc1[C@]1(O)CC[C@H]2CN(Cc3cccc(Cl)c3Cl)C[C@H]21.O=C(O)CC(O)(CC(=O)O)C(=O)O` was 135.1%. The value for `Cc1cccc(NC(=O)NC2CCN(C3CCOC3)CC2)c1` (stereo unspecified) was -12.46%; that for `Cc1nc(-c2noc3ccc(C(=O)NCCN4CCOCC4)cc23)co1` was -13.78%. On to `CC(C)CN1CCCn2nc(CNC(=O)NC(C)(C)C)cc2C1`, for which the “Percent Effect” value is recorded as -2.187%. In the case of `CCN(CC)CCn1cnc(-c2ccccc2)c1-c1cnc(C)s1` it was -4.484%.
